JMJD2A Tudor inh: inhibitors of human JMJD2A Tudor domain | AlphaScreen JMJD2A-Tudor / H3K4me3 peptide binding | O75164 | hit rate 4.4% among 390,000 | Potency, µM (titrated, usually from 114 µM), inactives show at the top dose activity change, negative = inhibition, usual class: inhibitors; further: potency means the concentration at half of the fitted maximal effect; on the % scale 0 is the no-effect control and ±100 the full control effect; nearly all actives have a fitted effect of over 50% in size
PI5P4Ka inh: PI5P4K alpha (human) kinase inhibition; hit rate 1.2% among 330,000; max response, %; PI5P4Kalpha enzyme, ADP-Glo luminescence, 60 min; active compounds read low; active means max response of -50% or lower; inconclusive means between -30% and -50%; inactive means -30% or higher; further: value at the top dose of about 77 µM; on the % scale 0 is the no-effect control and ±100 the full control effect
Target sequence (P48426 whole entry, looked up): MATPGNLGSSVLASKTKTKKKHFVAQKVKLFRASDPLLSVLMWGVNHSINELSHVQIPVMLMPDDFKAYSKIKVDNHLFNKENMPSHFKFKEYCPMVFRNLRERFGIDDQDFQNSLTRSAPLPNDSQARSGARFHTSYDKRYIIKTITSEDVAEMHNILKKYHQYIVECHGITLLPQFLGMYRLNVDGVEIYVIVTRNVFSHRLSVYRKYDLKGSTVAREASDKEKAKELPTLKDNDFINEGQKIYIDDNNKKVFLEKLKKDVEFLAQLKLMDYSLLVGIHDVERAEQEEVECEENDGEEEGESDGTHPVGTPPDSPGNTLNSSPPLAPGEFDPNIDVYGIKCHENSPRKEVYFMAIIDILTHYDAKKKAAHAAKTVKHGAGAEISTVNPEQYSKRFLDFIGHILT
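Compounds were pin-transferred onto PI5P4Kalpha and substrate in HEPES pH 7.4 buffer with EGTA, CHAPS and 5% DMSO. ATP (5 microM final) started the reaction, which ran 60 minutes at room temperature before ADP-Glo detection.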
BAZ2B block: blocks human BAZ2B. hit rate 4.4% among 360,000. AID 504333. Potency, µM (series often up to 114 µM), without a hit: at the highest dose activity change, negative = inhibition, hits mostly inhibitors. AlphaScreen BAZ2B-H3K14Ac peptide displacement; further: potency means the concentration at half of the fitted maximal effect; on the % scale 0 is the no-effect control and ±100 the full control effect; nearly all actives have a fitted effect of over 60% in size
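Compounds, titrated to a top concentration of 110 uM, were incubated 30 min at room temperature with preformed BAZ2B/acetyl-K14 H3 peptide complex (50 nM each). Proximity signal was measured by AlphaScreen after 20 min with beads.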
HP1b binding inh: HP1-beta chromodomain-methylated histone interaction inhibition | AlphaScreen HP1-beta / biotin-H3K9me3 peptide binding | Potency, µM (doses to about 114 µM), without a hit: at the highest dose activity change, negative = inhibition, usual class: inhibitors | hit rate 0.56% among 390,000; further: potency means the concentration at half of the fitted maximal effect; nearly all actives have a fitted effect of over 70% in size
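HP1-beta protein (50 nM final) preincubated 30 min at room temperature with biotinylated H3(1-18)K9me3 peptide (50 nM) in PBS pH 7.4, 0.01% Tween-20, then compound added for 30 min. AlphaScreen streptavidin donor/nickel chelate acceptor beads (10 ug/mL final), 30 min dark, luminescence read.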
PLK1 PBD block: blocks phosphopeptide binding to human PLK1 polo-box domain; P53350; Plk1 PBD binding of FITC phosphopeptide, fluorescence polarization; Potency, µM, without a hit: max response, negative = inhibition, most hits filed as inhibitors; hit rate 2.8% among 360,000; AID 720504; further: potency means the concentration at half of the fitted maximal effect; series mostly up to about 57 µM; on the % scale 0 is the no-effect control and ±100 the full control effect; nearly all actives have a fitted effect of over 65% in size
G9a inh: inhibitors of human histone lysine methyltransferase G9a; Q96KQ7; G9a H3K9 monomethylation, AlphaScreen, 2 h; Potency, µM (top dose mostly 102 µM), without a hit: at the highest dose activity, negative = inhibition, hits mostly inhibitors; hit rate 8.8% among 350,000; AID 504332; further: potency means the concentration at half of the fitted maximal effect; on the % scale 0 is the no-effect control and ±100 the full control effect; nearly all actives have a fitted effect of over 75% in size
Target sequence (Q96KQ7 913-1193 limits assumed): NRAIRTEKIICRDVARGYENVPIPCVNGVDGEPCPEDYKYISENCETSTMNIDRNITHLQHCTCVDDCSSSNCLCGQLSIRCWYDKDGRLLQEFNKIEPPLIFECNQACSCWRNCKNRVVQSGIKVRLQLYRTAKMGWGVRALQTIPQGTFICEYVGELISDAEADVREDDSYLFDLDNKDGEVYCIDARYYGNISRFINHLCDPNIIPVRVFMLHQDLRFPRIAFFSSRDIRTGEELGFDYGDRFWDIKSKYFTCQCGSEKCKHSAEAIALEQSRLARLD
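AlphaScreen detection with an anti-monomethyl H3K9 antibody quantified product after a 2 h room-temperature reaction containing 500 nM biotinylated H3K9 peptide, 20 µM SAM and 20 nM enzyme, which had been preincubated 15 min with compound.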
The depositor's hits bear a star; u = inconclusive; x = no result shown; [ ] = dose if it differs, or a comment. An excerpt weighted towards active compounds, which were near 12% of everything screened. Unless noted, the call rests on the fitted dose curve; in most records, active means well fitted curve in the direction sought with a large enough effect; inconclusive means small, poorly fitted or top-dose-only effect, or another doubt; inactive means no such curve, though single readings can be large; an effect the other way counts as inactive or inconclusive.

SMILES | JMJD2A Tudor inh | PI5P4Ka inh | BAZ2B block | HP1b binding inh | PLK1 PBD block | G9a inh
c1ccc(-c2noc(-c3cccnc3NCc3ccco3)n2)cc1 | -9% | x | -21% | 49% | x | 18µM*
Cn1c(-c2cc(Br)ccc2O)n[nH]c1=S | 4.5µM* | x | -33% | u | -11% | 0.5µM*
CCOc1ccc(C(=O)NC(=S)Nc2ccccc2N2CCCCC2)cc1[N+](=O)[O-] | u | 18 | 23% | u | -3% | 21%[59 µM]
COc1cc(C(=O)NCc2nc(-c3ccc(Cl)cc3)no2)cc(OC)c1OC | -18% | x | -3% | 23% | x | -5%[59 µM]
CCOc1cc(Br)cc(C(c2c(C(=O)O)[nH]c3ccccc23)c2c(C(=O)O)[nH]c3ccccc23)c1O | -24% | -10 | -33% | 26% | 15µM* | 20%[0.501 µM]
COc1ccc(N2CCN(CC(O)COCCOc3ccc(Br)cc3)CC2)cc1 (stereo not drawn) | -20% | 0 | 45µM* | 10% | 7% | 10µM*
CCn1c(C)c(C)c2cc(C(=O)Nc3cccc(Cl)c3)ccc21 | -31%[57.1 µM] | -5 | -11%[57.1 µM] | -8% | -8% | 79µM*
CCc1c(C)sc(NC(=O)c2cc(C)on2)c1C#N | -9% | x | 2% | 5% | -15% | x
O=C(Oc1ccc(C(=S)N2CCOCC2)cc1)c1ccccc1[N+](=O)[O-] | -27% | -6 | -10% | -4% | -7% | x
Fc1ccc(C(Nc2ccccc2Cl)c2nnc(-c3ccccc3Cl)o2)cc1 (stereo not drawn) | 50% | x | 43% | 92% | x | 94%[59 µM]
COCCNC(=O)Cc1ccc(F)cc1 | -12% | -8 | 7% | 27% | -7% | 15%[59 µM]
CCOc1ccc(S(=O)(=O)Nc2ccc(C(=O)N3CCCC3)cc2)cc1C(N)=O | -1% | 7 | -4% | 47% | 4% | x
CC(CCc1ccccc1)NC(=O)Cc1ccc([N+](=O)[O-])cc1 (stereo not drawn) | -33%[57.1 µM] | -5 | 0% | u | 30µM* | -11%[59 µM]
CCn1c(N)c(C(=O)NCCOC)sc1=S | 3% | -12 | 5% | u | 27µM* | 20%[12.7 µM]
COc1ccc(CN2CCN(C(=O)c3cccs3)CC2)cc1 | 1.3µM* | -1 | 56µM* | u | -3% | 10µM*
O=C(N/N=C/c1cccc(F)c1)c1cc(-c2ccco2)nc2ccccc12 | u | -88* | 6.3µM* | 28µM* | 11µM* | u
C=CCNc1nnc(SC2CC(=O)N(c3ccc(OC)cc3)C2=O)s1 (stereo not drawn) | 45µM* | x | -7% | -34% | 27µM* | 8.9µM*
S=c1nc[nH]c2nc[nH]c12 | 4µM* | -22 | 35µM* | -7% | -1% | u
CCCc1cc(=O)[nH]c(Nc2cc(C)ccc2OC)n1 | -10% | x | -2% | 18% | x | -3%[59 µM]
O=C(CNC(=O)c1ccc(Cl)cc1)OC1CCOC1=O (stereo not drawn) | -17%[11.4 µM] | 3 | -3% | -2% | 24µM* | 2%
COC1=C(N)C(=O)c2nc(-c3nc(C(=O)O)c(C)c(-c4ccc(OC)c(OC)c4O)c3N)ccc2C1=O | 89µM* | -12 | 2% | -23% | -26% | u
CC(NC(=O)c1ccco1)C(c1cccs1)N1CCN(c2ccc(F)cc2)CC1 (stereo not drawn) | -35% | x | 50µM* | -15% | -10% | 50µM*
COc1cccc(OC)c1OCCCCN1CCC(Cc2ccccc2)CC1 | 3.2µM* | -12 | 28µM* | u | -4% | 13µM*
COc1ccc(-c2nc3cnc(N4CCNCC4)nc3n(CCc3ccccc3)c2=O)cc1 | x | x | x | x | x | 9%[12.7 µM]
COc1cccc(NC(=O)CSc2nc(-c3ccccc3)nc3c2Cc2cc(Cl)ccc2O3)c1 | -15% | x | -2% | 17% | x | 4%[59 µM]
SMILES | JMJD2A Tudor inh | PI5P4Ka inh | BAZ2B block | HP1b binding inh | PLK1 PBD block | G9a inh
CCOC(=O)c1ccc(-n2c(CN3CCN(CC)CC3)nc3ccc([N+](=O)[O-])cc3c2=O)cc1 | -15% | 2 | x | 35% | -9% | 56µM*
CN(C)c1ccc(C(=O)C(=O)N2CCN(c3ccccc3)CC2)cc1 | x | -12 | x | x | -3% | x
O=C(Nc1ncccc1O)c1cccc(S(=O)(=O)N2CCN(c3ccc(F)cc3)CC2)c1 | -32% | 1 | -17% | 7% | -3% | 79µM*
Cc1cccc(OCCCC(=O)Nc2ccc(Br)cc2)c1 | 18% | 10 | 11% | 52% | -10% | 9%
O=C1CCN(C(=O)CSc2ccc(Cl)cc2)N1 | u | 5 | 50µM* | 18% | -15% | 14µM*
CCc1cc2c(=O)n(Cc3ccco3)c(SCC(=O)NC3CCS(=O)(=O)C3)nc2s1 (stereo not drawn) | -28% | -18 | -20% | 11% | -6% | 50µM*
CCOC(=O)C1=NN(c2ccccc2)C(=O)C1 | -5% | -2 | -37% | 24% | 4% | x
CCOc1cc(/C=C(\C#N)C(=O)Nc2ccc(S(N)(=O)=O)cc2)ccc1OCCN1CCOCC1 | -16% | 2 | -9% | 3% | -10% | 15%
Cc1ccc(NC(=O)c2ccccc2SCC(=O)N2CCCC2)cc1S(=O)(=O)N(C)C | -15% | -3 | -14% | 36% | -9% | -7%
c1ccc(CSc2nnc(-c3cccs3)n2Cc2ccco2)cc1 | -23% | -3 | -29% | 20% | -3% | u
C=C1c2ccccc2O[C@H](C(=O)OCC)[C@@H]1CCC(C)C (tested in a mixture with another compound) | x | x | x | x | x | 42%
CNC(=O)/C(C#N)=C/c1c(N2CCN(c3ccccc3)CC2)nc2c(C)cccn2c1=O | -14% | 18 | -2% | -16% | -26% | 20%[2.33 µM]
Cc1csc(N/N=C/c2ccc(O)c([N+](=O)[O-])c2)n1 | 45µM* | -75* | 4.5µM* | u | u | 14µM*
COc1cccc(-c2csc(N3CCN(C(=O)Nc4ccc(F)cc4)CC3)n2)c1 | -21% | 1 | -29% | -22% | -5% | u
COc1ccc(CNC(N)=O)cc1OC | -3% | 1 | 9% | 38% | -3% | 0%
c1cc2c(cc1CN1CCN(C3CCCCCC3)CC1)OCO2 | 18µM* | -7 | 18µM* | u | 4% | 10µM*
Clc1ccc(-c2nnc(N3CCCC3)nn2)cc1 | -30% | -1 | u | u | -8% | 7.1µM*
CCCCNC(=S)NC(C)(C)CO | -10% | 3 | -3% | 20% | -12% | 11µM*
CC(C)c1ccc(N2C(=O)/C(=C/N(C)C)SC2=S)cc1 | 45µM* | -27 | 45µM* | u | -21% | 50µM*
